{"source": "PubChem BioAssay (Tox21)", "note": "Results filed as inconclusive are left out. A call without a number means that no potency is given here. Activity calls are given as the source filed them. Calls follow the shape of the full dose curve."}
{"molecular_target": "5-hydroxytryptamine receptor 2A (Homo sapiens) (UniProt P28223)", "sequence (P28223 whole entry, looked up)": "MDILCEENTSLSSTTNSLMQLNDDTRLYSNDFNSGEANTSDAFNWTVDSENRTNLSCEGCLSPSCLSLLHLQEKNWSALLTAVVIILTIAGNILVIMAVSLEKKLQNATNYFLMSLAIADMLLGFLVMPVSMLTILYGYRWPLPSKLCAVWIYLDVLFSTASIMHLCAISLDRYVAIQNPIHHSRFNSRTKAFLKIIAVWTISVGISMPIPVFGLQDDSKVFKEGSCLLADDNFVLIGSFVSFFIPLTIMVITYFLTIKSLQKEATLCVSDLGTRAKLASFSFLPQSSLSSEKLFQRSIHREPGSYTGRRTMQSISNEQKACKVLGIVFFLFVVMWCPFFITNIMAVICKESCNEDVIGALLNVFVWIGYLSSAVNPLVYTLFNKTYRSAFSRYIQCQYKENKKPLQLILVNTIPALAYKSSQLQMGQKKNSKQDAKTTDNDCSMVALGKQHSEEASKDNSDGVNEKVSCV", "test": "5-hydroxytryptamine receptor 2A (HTR2A) small molecule antagonists, cell-based qHTS assay (AID 1963586); also: nearly all actives have a fitted effect of over 45% in size", "details": "HTR2A-CHO cells, DOI-induced calcium flux, fluorescence; series mostly up to 61.5 µM; activity, negative = inhibition: at the top concentration", "description": "National Center for Advancing Translational Sciences [NCATS]\nDivision of Preclinical Innovation [DPI]\nU.S. Environmental Protection Agency [EPA]\nNational Institutes of Environmental Health Sciences [NIEHS]\nNational Toxicology Program [NTP]\nU.S. Food and Drug Administration [FDA]\nThe HTR2A receptor is a subtype of the 5-HT2 receptor that belongs to the serotonin receptor family and is a G protein-coupled receptor (GPCR). The HTR2A-CHO cell line stably expressing human 5-hydroxytryptamine receptor 2A (HTR2A) can be used for screening antagonists of interactions between 5-HT2 and its ligands. The HTR2A-CHO calcium flux assay is a homogeneous fluorescence-based assay for detecting the intracellular calcium level using FDSS kinetic plate reader system.\nTox21 Assay Protocol Summary:\nHTR2A-CHO cells were dispensed at 2000 cells/3uL/well in 1536-well black-clear bottom plates using a Multidrop Dispenser. After the assay plates were incubated at a 37 C/5% CO2 incubator for 18 h, 3 uL of Dye Loading Buffer was transferred to the assay plate by a Flying Reagent Dispenser. The assay plates were incubated at 37 C for 1h. For antagonist mode, 23 nL of compounds dissolved in DMSO, positive controls or DMSO only was transferred to the assay plate by a pin tool. After 5 min incubation at room temperature, 1.5 uL of 4-Iodo-2,5-dimethoxy-alpha-methylbenzeneethanamine hydrochloride (DOI) at 4nM was added to each well. The fluorescence intensity in the plates was measured using FDSS 7000EX kinetic plate reader for 3 min at 1 sec intervals."}
{"molecule": "CC(=O)CCC=C(C)C", "Potency": "inactive"}
{"molecule": "C=C(C)C(=O)OCCOC(=O)C(=C)C", "activity, negative = inhibition": "-0.847% (inactive)"}
{"molecule": "O=C=NCCCCCCN=C=O", "Potency": "inactive"}
{"molecule": "C/C=C/c1ccc(OCC)c(O)c1", "Potency": "inactive"}
{"molecule": "CCOc1ccc(NC(=O)CC(C)O)cc1", "note": "(stereo not given)", "Potency": "inactive"}
{"molecule": "Cc1ccc([N+](=O)[O-])cc1S(=O)(=O)O", "Potency": "inactive"}
{"molecule": "O=C(O)[C@H](O)[C@@H](O)[C@H](O)[C@H](O)CO", "Potency": "inactive"}
{"molecule": "CCCC(=O)O", "Potency": "inactive"}
{"molecule": "CCOCCO", "Potency": "inactive"}
{"molecule": "Cc1ccccc1Cl", "activity, negative = inhibition": "7.66% (inactive)"}
{"molecule": "NC(=O)NC(N)=O", "Potency": "inactive"}
{"molecule": "CCCCCCCCCCCCCCCCCC(=O)OCC(O)CO", "note": "(stereo not given)", "Potency": "inactive"}
{"molecule": "CCCCC(CC)COC(=O)c1ccc(C(=O)OCC(CC)CCCC)cc1", "note": "(stereo not given)", "Potency": "inactive"}
{"molecule": "CCCOC(=O)c1ccccc1", "Potency": "inactive"}
{"molecule": "CCC(O)OC(O)CC", "note": "(stereo not given)", "Potency": "inactive"}
{"molecule": "CCCCCCCCCC", "activity, negative = inhibition": "-3.87% (inactive)"}
{"molecule": "NS(=O)(=O)c1cc2c(cc1Cl)NC=NS2(=O)=O", "Potency": "inactive"}
{"molecule": "CCc1ccccc1CC", "Potency": "inactive"}
{"molecule": "CC(=O)[C@H]1CC[C@H]2[C@@H]3CC=C4C[C@@H](O)CC[C@]4(C)[C@H]3CC[C@]12C", "Potency": "inactive"}
{"molecule": "CCCCC(=O)O", "activity, negative = inhibition": "12.6% (inactive)"}
{"molecule": "Oc1ccc(Cl)cc1Cc1cc(Cl)ccc1O", "activity, negative = inhibition": "0.712% [at 28.5 µM] (inactive)"}
{"molecule": "OC(CCl)CCl", "activity, negative = inhibition": "10.6% (inactive)"}
{"molecule": "Oc1c(Cl)cc(Cl)c(Cl)c1Cl", "Potency": "inactive"}
{"molecule": "O=S(=O)(O)NC1CCCCC1", "Potency": "inactive"}
{"molecule": "O=C(Nc1ccccc1SSc1ccccc1NC(=O)c1ccccc1)c1ccccc1", "Potency": "inactive"}
{"molecule": "CCN=c1cc2oc3cc(NCC)c(C)cc3c(-c3ccccc3C(=O)OCC)c-2cc1C", "Potency": "inactive"}
{"molecule": "CC(=O)C(=O)O", "Potency": "inactive"}
{"molecule": "CC(CCC(=O)O)(c1ccc(O)cc1)c1ccc(O)cc1", "Potency": "inactive"}
{"molecule": "CCCCCCCCCC(=O)OC", "Potency": "inactive"}
{"molecule": "CCCCCCCCCCCCCC(=O)O", "Potency": "inactive"}
{"molecule": "CC(=O)OC[C@H]1O[C@@](COC(C)=O)(O[C@H]2O[C@H](COC(C)=O)[C@@H](OC(C)=O)[C@H](OC(C)=O)[C@H]2OC(C)=O)[C@@H](OC(C)=O)[C@@H]1OC(C)=O", "Potency": "inactive"}
{"molecule": "CC(C)=CCl", "Potency": "inactive"}
{"molecule": "O=C1NS(=O)(=O)c2ccccc21", "Potency": "inactive"}
{"molecule": "c1ccc2scnc2c1", "Potency": "inactive"}
{"molecule": "CC(C)(CO)CO", "Potency": "inactive"}
{"molecule": "C=C(C#N)C(=O)OCC", "activity, negative = inhibition": "-5.37% (inactive)"}
{"molecule": "CCCCCCOCCO", "Potency": "inactive"}
{"molecule": "CCCCCCCCO", "Potency": "inactive"}
{"molecule": "O=c1cc[nH]c(=S)[nH]1", "Potency": "inactive"}
{"molecule": "CC(C)(N)CO", "Potency": "inactive"}
